# Source: PubChem BioAssay (SRMLSC)
# Only some compounds are listed: those with a hit (about 6.8% of all), similar ones and a draw of the others.
# NADH enzymes = inhibitors of enzymes used to reach an NAD/NADH endpoint | coupled PK/LDH NADH assays, four targets | IC50, µM (titrated, usually from 10 µM), inactives show top-dose inhibition | 65,000 compounds, 0.02% hits;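 active means single-dose screening hits from any of four coupled enzyme assays that gave an IC50 when retested across doses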;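 further: the DPM-DC format reads NADH fluorescence rather than 340 nm absorbance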
# Fluor 339 460 = intrinsic fluorescence of library compounds, ex339/em460 – biochemical, MLSMR library, data from DPM-DC assay, artefact control, profiling panel | 65,000 compounds, 5.5% hits | compound autofluorescence, ex339/em460 nm, NADH buffer; stronger effect = higher value; 1 = no-compound wells, NADH background | fluorescence fold increase at 10 µM;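 active means at 10 µM, mean starting fluorescence two-fold or more over control wells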;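 further: signal is the first read of a kinetic run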
# Spn MK inh = S. pneumoniae mevalonate kinase inhibition; purified MK, PK/LDH-coupled NADH absorbance 340 nm; inhibition, % at 10 µM; 65,000 compounds, 0.48% hits;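 active means ranked among the strongest by inhibition in the single 10 µM screen, a fixed top-ranked set picked for dose follow-up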
# Spn DPM-DC inh = S. pneumoniae DPM-DC inhibition | 65,000 compounds, 0.49% hits | AID 556 | calls only at 10 µM | purified DPM-DC, PK/LDH coupled NADH fluorescence;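 active means the 320 compounds with the highest percent inhibition in the single-dose primary screen, excluding strongly autofluorescent ones, cut at about 32% in these data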;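 further: kinetic rate of NADH fluorescence loss reporting ADP formed by the decarboxylase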
# Abs 340nm = compounds absorbing at 340 nm; fold change at 10 µM; 65,000 tested, under 10 active; AID 708; compound absorbance at 340 nm, fold over control;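 active means at 10 µM dose, initial 340 nm absorbance at least 2 fold that of control wells; inactive means change under 2 fold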;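 further: initial absorbance extrapolated from kinetic A340 decline of NADH oxidation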
# Spn PMK inh = inhibitors of Streptococcus pneumoniae phosphomevalonate kinase. purified PMK, PK/LDH-coupled NADH absorbance 340 nm. inhibition, % at 10 µM. 65,000 compounds, 0.49% hits;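 active means top-ranked compounds by inhibition in the single 10 µM screen, taking a fixed number of the strongest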;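 further: 0% = full reaction with DMSO carrier and 100% = background rate without enzyme reaction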
# * = called active by the depositor; i = inactive; x = not tested or not shown; + = active, no number.
SMILES,NADH enzymes,Fluor 339 460,Spn MK inh,Spn DPM-DC inh,Abs 340nm,Spn PMK inh
CCOC(=O)c1[nH]c2ccc(OC)cc2c1NC(C)=O,8.0%,3.55*,11.0,x,1.05,5.0
O=C1c2ccccc2NC(c2ccccn2)N1c1ccc(Cl)cc1 (centres undefined),10.0%,4.83*,5.0,x,0.98,14.0
COc1ccc(S(=O)(=O)N(CC(=O)N2CCOCC2)c2cc(Cl)ccc2OC)cc1OC,7.0%,1.01,6.0,i,0.97,15.0
COc1ccc(N2CCN(S(=O)(=O)c3ccc(C(=O)NCc4ccco4)cc3)CC2)cc1,2.0%,1.06,2.0,i,0.99,3.0
O=c1c2cc(N3CCOCC3)ccc2[nH]c(=S)n1CCCN1CCN(c2ccccc2F)CC1,19.0%,3.54*,3.0,+,1.05,11.0
COc1ccc2c(c1)cc1n2CCN=C1N,10.0%,2.82*,10.0,i,1.07,4.0
Cc1cc(-c2cccnc2)c(C#N)c(SCC#N)n1,2.0%,1.07,1.0,i,1.04,3.0
Cc1cc(C(=O)NCC2CCCO2)n(-c2ccccc2)n1 (centres undefined),11.0%,1.08,13.0,i,1.05,20.0
CCn1cc(C(=O)O)c(=O)c2cc(F)c(N3CCNCC3)cc21,4.0%,2.48*,10.0,x,1.03,10.0
O=C(CN1CCN(C2CCCCC2)CC1)NCCC1=CCCCC1,22.0%,1.11,61.0*,i,1.04,4.0
Cc1ccccc1Oc1ccc(Oc2ccccc2C)nn1,5.0%,1.04,6.0,i,0.99,10.0
CC(C)OC(=O)c1cccnc1SCc1cc(=O)n2ccccc2n1,16.0%,1.66,12.0,i,1.08,28.0*
COc1cccc(C(=O)N2CCN(Cc3ccc4c(c3)OCO4)CC2)c1OC,3.0%,1.07,8.0,i,1.04,0.0
S=c1[nH]ncn1-c1ccccn1,4.0%,1.04,18.0,i,0.98,9.0
Nc1ccc(-c2n[nH]c(=O)c3ccccc23)cc1N,6.0%,1.1,8.0,i,1.14,7.0
CC(C)Cn1c(N)c(S(=O)(=O)c2cccs2)c2nc3ccccc3nc21,9.0%,3.86*,6.0,x,1.08,12.0
Cn1nc(CC(=O)Nc2ccc3c(c2)CCC3)c2ccccc2c1=O,4.0%,1.09,4.0,i,1,7.0
Cc1csc(NC(=O)CSc2nnc(-c3ccncc3)o2)n1,5.0%,1.07,8.0,i,1.01,8.0
CCc1cc2c(C)cc(=O)oc2cc1OC(=O)C1CCCN1C(=O)OC(C)(C)C (centres undefined),11.0%,4.89*,10.0,x,1,11.0
O=C(Nc1ccc2nn(-c3ccccc3)nc2c1)c1ccc2c(c1)OCCO2,5.0%,2.19*,9.0,x,1.15,0.0
N#Cc1nc(-c2cccs2)oc1N1CCOCC1,3.0%,2.29*,6.0,x,1.09,0.0
CCCNC(=O)C1CC(=O)N(c2ccc(OCC(=O)Nc3cc(C)cc(C)c3)cc2)C1 (centres undefined),1.0%,1.06,0.0,i,0.99,4.0
COc1c(N2CCNC(C)C2)c(F)cc2c(=O)c(C(=O)O)cn(C3CC3)c12 (centres undefined),7.0%,3.85*,1.0,x,1.1,12.0
CC(C)CCNC(=O)COc1ccc2c3c(c(=O)oc2c1)CCC3,15.0%,3.09*,6.0,i,1.08,18.0
CC(C)(NC(=O)N1CCCC1)c1cccc(C(C)(C)NC(=O)N2CCCC2)c1,3.0%,1.1,6.0,i,1,16.0
SMILES,NADH enzymes,Fluor 339 460,Spn MK inh,Spn DPM-DC inh,Abs 340nm,Spn PMK inh
COC(=O)C1=CN(CCCN2CCCC2=O)C=C(C(=O)OC)C1c1cccs1,6.0%,4.82*,4.0,x,1.04,8.0
CC(C)CCOc1ccc(Cl)cc1CN1CCOCC1,2.0%,1.08,0.0,i,0.99,5.0
C1=CC2CC1CC2CNCc1ccco1 (centres undefined),6.0%,1.02,0.0,i,1,18.0
CCOc1ccc(C2CC(c3cccc(OC)c3)Nc3ncnn32)cc1 (centres undefined),3.0%,1.1,6.0,i,1.04,2.0
CCCCc1ccc(NC(=O)COCC)cc1,1.0%,1.04,6.0,i,0.99,0.0
CCOC(=O)C1=C(C)NC(C)=C(C(=O)OCC)C1c1cc2ccc(C)cc2[nH]c1=O,19.0%,2.18*,9.0,+,1.1,11.0
CCCc1cc(=O)oc2cc(C)cc(OCC(=O)O)c12,2.0%,3.88*,4.0,x,1.1,0.0
O=C(CCC(=O)Nc1ccc(Oc2ccccc2)cc1)NCCO,6.0%,1.07,11.0,i,1,6.0
COC(=O)C1=CNC=C(C(=O)OC)C1c1ccccc1Cl,0.0%,3.63*,0.0,x,1.04,0.0
Cc1cnc(C)c(N2CCC(C(=O)NC(C)c3cccs3)CC2)n1 (centres undefined),1.0%,1.24,0.0,i,1.01,3.0
COC(=O)c1[nH]c2ccccc2c1NC(=O)CN1CCN(C(=O)c2ccco2)CC1,4.0%,1.5,12.0,i,1.02,1.0
COc1ccc2cc(CN(C(=O)Nc3ccccc3OC)C3CCCC3)c(=O)[nH]c2c1,6.0%,1.11,9.0,i,1.05,9.0
CCOC(=O)c1ccc(NC(=O)Cn2cc3c(n2)CCC(C)C3)cc1 (centres undefined),5.0%,1.01,8.0,i,0.99,13.0
CCOC(=O)c1c(NC(=O)c2nc3n(n2)C(C(F)F)CC(C)N3)sc2c1CCCC2 (centres undefined),12.0%,5.08*,6.0,x,1.09,17.0
CCC(=O)Nc1c2c(nn1-c1ccc(OC)cc1)CS(=O)C2 (centres undefined),1.0%,1.12,2.0,i,1.04,2.0
COc1cc(OC)cc(-c2nnc(Nc3nc4c(F)cccc4s3)o2)c1,6.0%,3.41*,7.0,x,1.04,11.0
Cn1nc(-c2ccc(Cl)cc2)c2cc(C(=O)N3CCN(C(=O)c4ccco4)CC3)sc21,2.0%,1.57,0.0,i,1.1,7.0
COc1ccc(-c2nc3n(c(=O)c2C#N)CCCS3)cc1,8.0%,2.03*,5.0,i,1.1,0.0
N#Cc1nc(COc2ccccc2Cl)oc1NCc1ccc(F)cc1,2.0%,1.31,3.0,i,1.03,3.0
CCOc1ccc(S(=O)(=O)Nc2ccccc2SC)c2cccnc12,1.0%,1.16,3.0,i,1.08,0.0
CCOC(=O)C1=C(C)NC(SCC(=O)O)=NC1c1ccccc1 (centres undefined),8.0%,1.07,11.0,i,1.04,12.0
Cc1ccccc1-n1c(SCc2c(C)noc2C)nnc1-c1c[nH]c2ccccc12,1.0%,1.09,2.0,i,1.01,0.0
